# Source: PubChem (National Center for Advancing Translational Sciences (NCATS))
# Tb PFK inh – blocks T. brucei phosphofructokinase | O15648 | T. brucei PFK, ADP-Glo luminescence | Potency, µM (top dose mostly 57.5 µM), for the others: top-dose activity, negative = inhibition, hits mostly inhibitors | actives 0.17% (n = 330,000);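 further: potency means the concentration at half of the fitted maximal effect; 0% = uninhibited 1x PFK enzyme wells and -100% = no-enzyme wells; nearly all actives have a fitted effect of over 60% in size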
# Target sequence (O15648 whole entry, looked up): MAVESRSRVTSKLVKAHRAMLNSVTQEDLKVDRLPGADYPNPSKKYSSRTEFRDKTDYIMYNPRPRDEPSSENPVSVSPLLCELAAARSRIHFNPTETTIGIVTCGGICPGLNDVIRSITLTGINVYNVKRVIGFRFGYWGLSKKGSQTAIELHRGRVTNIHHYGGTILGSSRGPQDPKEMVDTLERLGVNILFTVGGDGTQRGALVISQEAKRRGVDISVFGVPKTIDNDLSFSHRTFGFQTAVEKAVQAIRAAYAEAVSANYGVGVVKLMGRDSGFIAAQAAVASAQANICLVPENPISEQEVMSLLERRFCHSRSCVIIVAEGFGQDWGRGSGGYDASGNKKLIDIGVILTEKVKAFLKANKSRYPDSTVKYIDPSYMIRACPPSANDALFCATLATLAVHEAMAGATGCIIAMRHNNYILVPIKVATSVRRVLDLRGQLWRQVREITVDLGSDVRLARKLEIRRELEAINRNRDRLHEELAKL
#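 ADP-Glo luminescence quantified ADP after 45 min at room temperature, with 1.25 nM T. brucei PFK, 0.1 mM ATP and 0.5 mM fructose-6-phosphate in pH 8.0 TEA buffer. qHTS titrations up to 57 µM; curves classified by quality.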
# RXFP1 ag – activates the human relaxin receptor RXFP1. Q9HBX9. HEK293T-RXFP1 cAMP TR-FRET, 30 min; response scale: percent of porcine relaxin response, buffer zero. Potency, µM (doses to about 57.5 µM), inactives show top-dose activation, usual class: activators. actives 0.3% (n = 370,000). AID 2676; further: potency means the concentration at half of the fitted maximal effect; on the % scale 0 is the no-effect control and ±100 the full control effect; nearly all actives have a fitted effect of over 60% in size
#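 HEK293T cells stably expressing RXFP1 were pretreated with the PDE4 inhibitor Ro 20174, exposed to compounds for 30 min at 37C, lysed, and cAMP was read by TR-FRET. Data normalized to buffer (basal) and 29 nM porcine relaxin (100%).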
# RXFP1 antagonist – blocks the human relaxin receptor RXFP1. Q9HBX9. HEK293-RXFP1, relaxin-stimulated cAMP HTRF, 30 min; stronger effect = lower value. activity change, negative = inhibition, % at 57.5 µM. actives 0.59% (n = 350,000);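 active means activity change of -60% or lower, but not beyond a set lower limit; inconclusive means change between -60% and -40%, or beyond the set limit; inactive means change above -40%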; further: on the % scale 0 is the no-effect control and ±100 the full control effect
# gsp antag – antagonizes gsp, the McCune-Albright syndrome mutation; gsp-mutant cells, cAMP HTRF, 30 min; Potency, µM (series often up to 76.9 µM), for inactives: top-dose activity change, negative = inhibition, actives largely listed as inhibitors; actives 0.4% (n = 340,000); AID 624288; calls by dose curve; cell line not stated here;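 further: intracellular cAMP measured with PDE inhibitor Ro 20-1724 present during compound exposure; potency means the concentration at half of the fitted maximal effect; on the % scale 0 is the no-effect control and ±100 the full control effect; nearly all actives have a fitted effect of over 65% in size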
#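 Measurement of cellular cAMP by homogeneous time-resolved fluorescence following a 30 min compound exposure at 37C. The PDE inhibitor […] was present throughout; the assay buffer was DPBS with 0.05% BSA and 0.005% Tween 20.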
# gsp agonist – activates gsp, the McCune-Albright syndrome mutation. gsp mutant cells, cAMP HTRF, 30 min. Potency, µM (doses to about 76.9 µM), without a hit: at the highest dose activation (cAMP increase), most hits filed as activators. actives 0.13% (n = 340,000). AID 624287; active means well fitted activation curve with a large enough effect; inconclusive means small, poorly fitted or top-dose-only effect, or another doubt; inactive means no such curve, though single readings can be large or run the other way; cell line not stated here;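 further: phosphodiesterase inhibitor Ro 20-1724 added with compounds to block cAMP breakdown; potency means the concentration at half of the fitted maximal effect; nearly all actives have a fitted effect of over 60% in size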
#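 Cells in DMEM/10% FBS with G418 were pretreated with compounds in DMSO plus […] (300 uM stock) for 30 min at 37C. cAMP was measured by HTRF (cAMP-d2 plus anti-cAMP antibody-K) after 30 min at room temperature.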
# p53 reactivator – restores transcriptional activity of mutant p53 | H1299 p53-A138V BP100-luciferase reporter, luminescence, 24 h | Potency, µM (titrated, usually from 92.2 µM), inactives show at the highest dose activity change, positive = activation, usual class: activators | actives 0.063% (n = 320,000) | AID 504706; further: potency means the concentration at half of the fitted maximal effect; % of control where 0% means no effect; nearly all actives have a fitted effect of over 45% in size
#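 H1299 (p53-null), stable ts p53-A138V + BP100-Luc; 1000 cells/well, Opti-MEM/10% FBS; cpd 4 pt, 1:5; 24 h, 37 deg C, 5% CO2; detection reagent 10 min RT; luminescence.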
# An asterisk follows results filed as active; ? = inconclusive; . = no result shown; + = active, no number; ! = not active in a repeat; [ ] = another dose, or the depositor's remark. Shown are actives, neighbours in structure and some others; about 1.1% of the full set was active somewhere. Unless noted, the call rests on the fitted dose curve; in most records, active means well fitted curve in the direction sought with a large enough effect; inconclusive means small, poorly fitted or top-dose-only effect, or another doubt; inactive means no such curve, though single readings can be large; an effect the other way counts as inactive or inconclusive.
SMILES,Tb PFK inh,RXFP1 ag,RXFP1 antagonist,gsp antag,gsp agonist,p53 reactivator
Cc1ccc(/C(N)=N/OC(=O)c2ccco2)cc1,-3.0%,1.6%,-9.0,2.5%,-6.9%,17.8µM*
CN=c1scc(-c2ccccc2F)n1/N=C/c1ccc(O)c(O)c1O,-18.4%,-2.6%,-64.9*,15.5%,2.5%[15.4 µM],11.3%
O=C(NCc1ccc2c(c1)OCO2)c1nc(S(=O)(=O)Cc2ccccc2)ncc1Cl,-3.6%,4.0%,-38.5,11.3%,-13.1%[15.4 µM],-25.7%
CC(=O)Nc1cccc(NC(=O)CSc2nnc3ccc(-c4ccccn4)nn23)c1,-5.2%,2.5%,-16.8,-6.8%,26.8%,2.7%
CC(C)N=c1scc(-c2cccs2)n1/N=C/c1ccc(O)c(O)c1O,3.5%,1.4%,-62.6*,-13.6%,-25.5%,?
Cc1ccc(CNC(=O)CN(c2cccc([N+](=O)[O-])c2)S(C)(=O)=O)cc1,0.0%,-2.6%,-8.8,.,6.4%[15.4 µM],3.8%
Cc1cc(C)n2nc(SCC(=O)N/N=C/c3ccccn3)nc2n1,1.1%,12.4%,5.2,17.5%,?,-3.7%
Cc1ccn2c(Nc3ccc4c(c3)OCCO4)c(-c3ccc(N(C)C)cc3)nc2c1,.,20.9%,0.2,.,.,.
CCCCn1cnc2c(c(-c3ccccc3)c(-c3ccccc3)n2Cc2ccco2)c1=N,-8.2%,-0.7%,-9.9,5.3%,6.4%[15.4 µM],-7.7%
COc1ccc(C(O)(C2CCCCC2)C(CN2CCOCC2)c2ccccc2)cc1 (stereo unspecified),3.9%,0.0%,-89.7*,-18.8%,-1.7%,-2.2%
CC(=O)OC(C(=O)NC1CCCCC1)c1cccc(C)c1 (stereo unspecified),0.1%,-0.9%,-9.4,4.8%,-81.4%,7.4%
Cc1ccc(OCc2nnc(SCC(=O)CC(=O)Nc3ccccc3)o2)cc1,1.7%,0.6%,-28.9,?,3.1%,8.8%
N#Cc1c(N)nc2c3c(sc(=N)c2c1N)NC(=O)CC3c1c(F)cccc1Cl (stereo unspecified),-3.8%,?,8.1,3.9%,6.8%,-1.5%
OC(COC(c1ccccc1)c1ccccc1)CN1CCc2ccccc2C1 (stereo unspecified),-10.0%,-0.1%,-17.9,-2.6%,-20.5%,-8.6%
CCOc1cccc(/C=C/c2ccc3cccc(O)c3n2)c1O,10.8%,1.1%,3.0,-12.0%,24.1%[15.4 µM],10µM*
Cc1ccc2oc(=O)c3cc(C(=O)NCc4ccc(Cl)cc4)sc3c2c1,.,1.8%,.,.,.,.
COc1ccccc1NC(=O)C(C)N1C(=O)C2CCCCC2C1=O (stereo unspecified),3.0%,-1.1%,-2.0,10.2%,8.3%,2.6%
O=S(=O)(c1ccc(NC(=S)N2CCN(c3ccccc3F)CC2)cc1)N1CCOCC1,-5.9%,1.8%,-16.9,-16.1%,-3.0%[15.4 µM],-4.7%
O=C(CCS(=O)(=O)c1ccccc1)Nc1cccc(-c2nc3ccccc3s2)c1,-1.9%,-5.5%,?,39.8µM*,-10.6%,?
COc1ccc(OC)c(NC(=O)c2cc3oc4ccccc4c3cc2O)c1,0.0%,29.0%,-10.0,?,31.6µM*,-0.6%
COc1ccc(CNC(=O)c2nc(S(=O)(=O)Cc3ccccc3)ncc2Cl)cc1,-13.6%,-3.2%,-118.8*!,?,-11.7%,-21.1%
COc1cc2c(cc1NC(=O)CN(C)Cc1ccc(OC)c(OC)c1)oc1ccccc12,11.1%,0.8%,-6.9,39.8µM*,5.2%,1.4%
O=c1c2ccccc2cnn1-c1ccc(Cl)cc1,-4.5%,1.3%,-9.6,-8.1%,23.6%,25.1µM*
Cc1ccc(C(C)C)c(OCC(=O)NCC2(N3CCOCC3)CCCCC2)c1,.,3.5%,-110.8*,.,.,.
COc1ccc(NC(=O)COC(=O)C2CCCN2C(=O)OC(C)(C)C)cc1Cl (stereo unspecified),.,.,3.9,.,-68.4%,.
SMILES,Tb PFK inh,RXFP1 ag,RXFP1 antagonist,gsp antag,gsp agonist,p53 reactivator
CCOc1cc(-c2ccc(OC(=O)c3ccccc3Cl)c(OC)c2)cc(=O)c2c(C)oc(C)c12,.,-0.7%,-73.0*,.,.,.
COc1ccc(NC(=O)Nc2ccc3c(c2)N(C)C(=O)CS3)cc1Cl,-2.1%,-2.7%,?,50.1µM*,-13.0%,-9.9%
CS(=O)(=O)c1ncc(Cl)c(C(=O)Nc2ccc3ccccc3c2)n1,-23.5%,0.9%,-93.0*,3.8%,-18.8%,-12.3%
CC(C)c1ccc(NS(=O)(=O)c2ccc3nc(-c4ccccc4)[nH]c3c2)cc1,.,0.8%,-68.5*,.,.,.
CCCCCCCN1CCC(=O)N([C@H](CO)Cc2ccccc2)CC1,2.3%,-1.5%,.,8.5%,8.4%,6.8%
COc1cc2c(cc1OC)C(C)N(C(=O)c1cc3c(s1)-c1c(C)cccc1OC3)CC2 (stereo unspecified),12.7%,3.5%,.,35.5µM*,-69.7%,-16.4%
CCCCC(O)(c1ccc(OC)cc1)C(CN1CCOCC1)c1ccccc1 (stereo unspecified),-0.1%,-1.6%,-7.5,-5.2%,?,-7.3%
CCOC(=O)COc1ccc(S(=O)(=O)NCc2cccnc2)cc1,-1.5%,2.2%,-12.9,-5.2%,13.9%,5.4%
Cc1cccc(NC(=O)c2ccccc2O)c1C,-3.3%,1.3%,5.0,-18.7%,-4.9%,?
Cc1ccc(OCc2cc(C(=O)N(C)CCc3ccccn3)no2)cc1C,0.9%,2.1%,-6.2,-3.1%,?,?
COc1cc(OC)c(NC(=O)c2cc3ccccc3cc2O)cc1Cl,.,.,-18.9,31.6µM*,-3.9%,.
O=C(CCNc1cc(Cl)cc(Cl)c1)c1cccs1,-8.9%,-1.3%,-8.8,-6.9%,-10.1%,11.0%
O=C1C2CC=CCC2C(=O)N1c1ccc(N2CCN(c3ccccn3)CC2)c([N+](=O)[O-])c1 (stereo unspecified),-0.9%,1.2%,-31.2,22.4µM*,-1.1%,-3.4%
CCOC(=O)N1CCN(C(=O)c2ccc(N3C(=O)CCC3=O)cc2)CC1,1.3%,-1.0%,15.8,10.8%,0.0%,3.5%
Cc1cc(C)c(S(=O)(=O)N2CCN(c3ccccn3)CC2)c(C)c1,9.5%,-1.4%,-95.1*,-15.1%,8.4%[15.4 µM],-0.8%
CCCS(=O)(=O)c1nc(S(=O)(=O)c2ccc(C)cc2)c(N2CCN(C)CC2)s1,-5.0%,?,5.1,4.7%,3.16µM*,12.2%
O=C1CC(c2cccc([N+](=O)[O-])c2)c2c(ccc3ccccc23)N1 (stereo unspecified),0.0%,-0.2%,-7.3,39.8µM*,7.6%,?
CC(C)(C)n1nnnc1C(c1cccc(C#N)c1)N1CCC(Cc2ccccc2)CC1 (stereo unspecified),-3.5%,1.3%,11.7,-10.5%,-0.5%,-5.9%
Cc1ccc2[nH]cc(C(c3ccccc3)c3cccs3)c2c1 (stereo unspecified),.,5.5%,-72.0*,.,.,.
